Data reported in the supplement of paper PMC4466140.

Columns and labels:
Assay in all cases: SPOT peptide array binding signal intensity (averaged, normalized) (arbitrary units (background-subtracted, floor 0; scale differs between SH3 domains)); higher = stronger binding of the SH3 domain to the peptide
[1] = molecular target: AgAbp1
How it was run: (§1)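 Four yeast species supplied the SH3 domains, which were expressed as GST fusions in E. coli BL21(DE3) and purified on glutathione Sepharose. Incubation with cellulose membranes carrying synthetic 15-mer peptides, cysteines exchanged for serines, ran overnight at 4°C at 10 μg/ml in TBS-based blocking buffer. Binding signal is reported as normalized, background-subtracted spot intensity averaged over replicates, in arbitrary units not shared between domains.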

[2] = molecular target: AgBbc1
How it was run: as §1

[3] = molecular target: AgBem1-D1
How it was run: as §1

[4] = molecular target: AgBzz1-D1
How it was run: as §1

[5] = molecular target: AgBzz1-D2
How it was run: as §1

[6] = molecular target: AgCyk3
How it was run: as §1

[7] = molecular target: AgFus1
How it was run: as §1

[8] = molecular target: AgHof1
How it was run: as §1

[9] = molecular target: AgHse1
How it was run: as §1

[10] = molecular target: AgLsb1
How it was run: as §1

[11] = molecular target: AgLsb4
How it was run: as §1

[12] = molecular target: AgMyo5
How it was run: as §1

[13] = molecular target: AgNbp2
How it was run: as §1

[14] = molecular target: AgRvs167
How it was run: as §1

[15] = molecular target: AgSho1
How it was run: as §1

[16] = molecular target: AgSla1-D1-D2
How it was run: as §1

[17] = molecular target: AgSla1-D3
How it was run: as §1

[18] = molecular target: CaAbp1-D1
How it was run: as §1

[19] = molecular target: CaAbp1-D2
How it was run: as §1

[20] = molecular target: CaBbc1
How it was run: as §1

[21] = molecular target: CaBem1-D1
How it was run: as §1

[22] = molecular target: CaBzz1-D1
How it was run: as §1

[23] = molecular target: CaBzz1-D2
How it was run: as §1

[24] = molecular target: CaCyk3
How it was run: as §1

[25] = molecular target: CaFus1
How it was run: as §1

[26] = molecular target: CaHof1
How it was run: as §1

[27] = molecular target: CaHse1
How it was run: as §1

[28] = molecular target: CaLsb1
How it was run: as §1

[29] = molecular target: CaLsb4
How it was run: as §1

[30] = molecular target: CaMyo5
How it was run: as §1

[31] = molecular target: CaNbp2
How it was run: as §1

[32] = molecular target: CaRvs167
How it was run: as §1

[33] = molecular target: CaRvs167-3
How it was run: as §1

[34] = molecular target: CaSho1
How it was run: as §1

[35] = molecular target: CaSla1-D1-D2
How it was run: as §1

[36] = molecular target: CaSla1-D3
How it was run: as §1

[37] = molecular target: ScAbp1
How it was run: as §1

[38] = molecular target: ScBbc1
How it was run: as §1

[39] = molecular target: ScBem1-D1
How it was run: as §1

[40] = molecular target: ScBzz1-D1
How it was run: as §1

[41] = molecular target: ScBzz1-D2
How it was run: as §1

[42] = molecular target: ScCyk3
How it was run: as §1

[43] = molecular target: ScFus1
How it was run: as §1

[44] = molecular target: ScHof1
How it was run: as §1

[45] = molecular target: ScHse1
How it was run: as §1

[46] = molecular target: ScLsb1
How it was run: as §1

[47] = molecular target: ScLsb2
How it was run: as §1

[48] = molecular target: ScLsb3
How it was run: as §1

[49] = molecular target: ScLsb4
How it was run: as §1

[50] = molecular target: ScMyo3
How it was run: as §1

[51] = molecular target: ScMyo5
How it was run: as §1

[52] = molecular target: ScNbp2
How it was run: as §1

[53] = molecular target: ScPex13
How it was run: as §1

[54] = molecular target: ScRvs167
How it was run: as §1

[55] = molecular target: ScSho1
How it was run: as §1

[56] = molecular target: ScSla1-D1-D2
How it was run: as §1

[57] = molecular target: ScSla1-D3
How it was run: as §1

[58] = molecular target: SpAbp1-D1
How it was run: as §1

[59] = molecular target: SpBbc1
How it was run: as §1

[60] = molecular target: SpBzz1-D1
How it was run: as §1

[61] = molecular target: SpBzz1-D2
How it was run: as §1

[62] = molecular target: SpCyk3
How it was run: as §1

[63] = molecular target: SpHof1
How it was run: as §1

[64] = molecular target: SpHof1-2
How it was run: as §1

[65] = molecular target: SpHof1-3
How it was run: as §1

[66] = molecular target: SpHse1
How it was run: as §1

[67] = molecular target: SpLsb1
How it was run: as §1

[68] = molecular target: SpLsb4
How it was run: as §1

[69] = molecular target: SpMyo1
How it was run: as §1

[70] = molecular target: SpNbp2
How it was run: as §1

[71] = molecular target: SpPex13
How it was run: as §1

[72] = molecular target: SpRvs167
How it was run: as §1

[73] = molecular target: SpSla1-D1-D2
How it was run: as §1

[74] = molecular target: SpSla1-D3
How it was run: as §1

B1: unnamed (peptide)
chain: VQQDSLPKLPFRSWG
- SPOT peptide array binding signal intensity [1]: 9.5
- SPOT peptide array binding signal intensity [2]: 38.2
- SPOT peptide array binding signal intensity [3]: 3.5
- SPOT peptide array binding signal intensity [4]: 68.5
- SPOT peptide array binding signal intensity [5]: 5.5
- SPOT peptide array binding signal intensity [6]: 29
- SPOT peptide array binding signal intensity [7]: ≤ 0
- SPOT peptide array binding signal intensity [8]: 368
- SPOT peptide array binding signal intensity [9]: 1
- SPOT peptide array binding signal intensity [10]: 295
- SPOT peptide array binding signal intensity [11]: 3220
- SPOT peptide array binding signal intensity [12]: ≤ 0
- SPOT peptide array binding signal intensity [13]: ≤ 0
- SPOT peptide array binding signal intensity [14]: 83.3
- SPOT peptide array binding signal intensity [15]: 20
- SPOT peptide array binding signal intensity [16]: ≤ 0
- SPOT peptide array binding signal intensity [17]: ≤ 0
- SPOT peptide array binding signal intensity [18]: 16
- SPOT peptide array binding signal intensity [19]: 13
- SPOT peptide array binding signal intensity [20]: 220
- SPOT peptide array binding signal intensity [21]: ≤ 0
- SPOT peptide array binding signal intensity [22]: 53
- SPOT peptide array binding signal intensity [23]: 27.5
- SPOT peptide array binding signal intensity [24]: 8
- SPOT peptide array binding signal intensity [25]: 24
- SPOT peptide array binding signal intensity [26]: 4
- SPOT peptide array binding signal intensity [27]: 9.25
- SPOT peptide array binding signal intensity [28]: ≤ 0
- SPOT peptide array binding signal intensity [29]: 6890
- SPOT peptide array binding signal intensity [30]: 0.5

B2: unnamed (peptide)
chain: DRIRMFIRFPKFLLE
- SPOT peptide array binding signal intensity [1]: 9.5
- SPOT peptide array binding signal intensity [2]: 5
- SPOT peptide array binding signal intensity [3]: 153
- SPOT peptide array binding signal intensity [4]: 12
- SPOT peptide array binding signal intensity [5]: 20
- SPOT peptide array binding signal intensity [6]: 5.5
- SPOT peptide array binding signal intensity [7]: 524
- SPOT peptide array binding signal intensity [8]: 27.5
- SPOT peptide array binding signal intensity [9]: 1880
- SPOT peptide array binding signal intensity [10]: 1
- SPOT peptide array binding signal intensity [11]: 105
- SPOT peptide array binding signal intensity [12]: 0.5
- SPOT peptide array binding signal intensity [13]: 278
- SPOT peptide array binding signal intensity [14]: 4.33
- SPOT peptide array binding signal intensity [15]: 132
- SPOT peptide array binding signal intensity [16]: 236
- SPOT peptide array binding signal intensity [17]: 5.5
- SPOT peptide array binding signal intensity [18]: 470
- SPOT peptide array binding signal intensity [19]: 318
- SPOT peptide array binding signal intensity [20]: 22.2
- SPOT peptide array binding signal intensity [21]: 27
- SPOT peptide array binding signal intensity [22]: 4
- SPOT peptide array binding signal intensity [23]: 6.75
- SPOT peptide array binding signal intensity [24]: 30.5
- SPOT peptide array binding signal intensity [25]: 1830
- SPOT peptide array binding signal intensity [26]: 0.5
- SPOT peptide array binding signal intensity [27]: 191
- SPOT peptide array binding signal intensity [28]: 0.5
- SPOT peptide array binding signal intensity [29]: 108
- SPOT peptide array binding signal intensity [30]: 42.5
- SPOT peptide array binding signal intensity [31]: 1050
- SPOT peptide array binding signal intensity [32]: 238
- SPOT peptide array binding signal intensity [33]: 413
- SPOT peptide array binding signal intensity [34]: 1280
- SPOT peptide array binding signal intensity [35]: 67
- SPOT peptide array binding signal intensity [36]: 182
- SPOT peptide array binding signal intensity [37]: 52.5
- SPOT peptide array binding signal intensity [38]: 1.5
- SPOT peptide array binding signal intensity [39]: 3
- SPOT peptide array binding signal intensity [40]: 16
- SPOT peptide array binding signal intensity [41]: 12.5
- SPOT peptide array binding signal intensity [42]: 62
- SPOT peptide array binding signal intensity [43]: 601
- SPOT peptide array binding signal intensity [44]: 1.25
- SPOT peptide array binding signal intensity [45]: 1400
- SPOT peptide array binding signal intensity [46]: ≤ 0
- SPOT peptide array binding signal intensity [47]: ≤ 0
- SPOT peptide array binding signal intensity [48]: 87
- SPOT peptide array binding signal intensity [49]: 19
- SPOT peptide array binding signal intensity [50]: 1
- SPOT peptide array binding signal intensity [51]: 1
- SPOT peptide array binding signal intensity [52]: 356
- SPOT peptide array binding signal intensity [53]: 14.8
- SPOT peptide array binding signal intensity [54]: 22.7
- SPOT peptide array binding signal intensity [55]: 870
- SPOT peptide array binding signal intensity [56]: 48.5
- SPOT peptide array binding signal intensity [57]: 69
- SPOT peptide array binding signal intensity [58]: 334
- SPOT peptide array binding signal intensity [59]: 2.5
- SPOT peptide array binding signal intensity [60]: 103
- SPOT peptide array binding signal intensity [61]: 5.5
- SPOT peptide array binding signal intensity [62]: 16
- SPOT peptide array binding signal intensity [63]: 264
- SPOT peptide array binding signal intensity [64]: 35.8
- SPOT peptide array binding signal intensity [65]: 1130
- SPOT peptide array binding signal intensity [66]: 1300
- SPOT peptide array binding signal intensity [67]: 1.25
- SPOT peptide array binding signal intensity [68]: 139
- SPOT peptide array binding signal intensity [69]: 10.8
- SPOT peptide array binding signal intensity [70]: 957
- SPOT peptide array binding signal intensity [71]: 38
- SPOT peptide array binding signal intensity [72]: 40.3
- SPOT peptide array binding signal intensity [73]: ≤ 0
- SPOT peptide array binding signal intensity [74]: 49
